# In PMC12701074:
# How the values were obtained:
# [1] = target: Histone H4 (UniProt P62805); assay: cross-linking mass spectrometry
# [2] = target: Histone H1.4 (UniProt P10412); assay: cross-link between two proteins; cross-linking mass spectrometry
# [3] = target: Protein RCC2 (UniProt Q9P258); assay: as above
# [4] = target: Beta-actin-like protein 2 (UniProt Q562R1); assay: as above
# [5] = target: Elongation factor 1-alpha 1 (UniProt P68104); assay: as above
# [6] = target: Histone H2B type 1-B (UniProt P33778); assay: as above
# [7] = target: Histone H2B type 1-L (UniProt Q99880); assay: as above
# [8] = target: Large ribosomal subunit protein eL8 (UniProt P62424); assay: as above
# [9] = target: Nucleolin (UniProt P19338); assay: as above
# [10] = target: Tubulin beta-2B chain (UniProt Q9BVA1); assay: as above
# [11] = target: Tubulin beta-3 chain (UniProt Q13509); assay: as above
# [12] = target: Tubulin beta-4B chain (UniProt P68371); assay: as above
# Tubulin beta-4B chain, sequence (P68371 whole entry): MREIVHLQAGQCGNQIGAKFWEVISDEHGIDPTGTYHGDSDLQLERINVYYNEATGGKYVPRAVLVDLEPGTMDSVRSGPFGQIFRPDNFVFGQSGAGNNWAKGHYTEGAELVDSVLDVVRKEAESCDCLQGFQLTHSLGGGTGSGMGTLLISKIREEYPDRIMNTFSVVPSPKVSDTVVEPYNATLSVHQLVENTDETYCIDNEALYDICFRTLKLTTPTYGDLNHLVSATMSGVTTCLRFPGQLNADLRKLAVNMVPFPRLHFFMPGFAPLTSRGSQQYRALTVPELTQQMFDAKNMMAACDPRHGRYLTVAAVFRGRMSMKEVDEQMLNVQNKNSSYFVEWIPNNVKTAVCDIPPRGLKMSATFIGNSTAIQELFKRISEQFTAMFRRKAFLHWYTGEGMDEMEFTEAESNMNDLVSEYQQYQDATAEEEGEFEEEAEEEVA
# Protein RCC2, sequence (Q9P258 whole entry): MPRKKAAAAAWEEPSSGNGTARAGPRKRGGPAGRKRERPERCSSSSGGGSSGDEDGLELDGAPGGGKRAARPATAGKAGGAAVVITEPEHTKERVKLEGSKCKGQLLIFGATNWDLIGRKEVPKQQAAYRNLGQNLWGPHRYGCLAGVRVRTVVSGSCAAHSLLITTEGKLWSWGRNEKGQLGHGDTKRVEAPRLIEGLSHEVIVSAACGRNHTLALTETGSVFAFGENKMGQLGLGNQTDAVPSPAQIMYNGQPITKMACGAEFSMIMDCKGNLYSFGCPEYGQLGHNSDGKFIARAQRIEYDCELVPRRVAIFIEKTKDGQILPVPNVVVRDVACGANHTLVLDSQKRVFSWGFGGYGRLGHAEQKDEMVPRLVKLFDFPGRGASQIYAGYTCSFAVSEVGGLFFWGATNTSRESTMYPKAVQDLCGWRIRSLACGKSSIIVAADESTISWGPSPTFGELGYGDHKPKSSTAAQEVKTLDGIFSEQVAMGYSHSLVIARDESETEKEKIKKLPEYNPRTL
# ATP-dependent RNA helicase A, Q08211, sequence (Q08211 whole entry): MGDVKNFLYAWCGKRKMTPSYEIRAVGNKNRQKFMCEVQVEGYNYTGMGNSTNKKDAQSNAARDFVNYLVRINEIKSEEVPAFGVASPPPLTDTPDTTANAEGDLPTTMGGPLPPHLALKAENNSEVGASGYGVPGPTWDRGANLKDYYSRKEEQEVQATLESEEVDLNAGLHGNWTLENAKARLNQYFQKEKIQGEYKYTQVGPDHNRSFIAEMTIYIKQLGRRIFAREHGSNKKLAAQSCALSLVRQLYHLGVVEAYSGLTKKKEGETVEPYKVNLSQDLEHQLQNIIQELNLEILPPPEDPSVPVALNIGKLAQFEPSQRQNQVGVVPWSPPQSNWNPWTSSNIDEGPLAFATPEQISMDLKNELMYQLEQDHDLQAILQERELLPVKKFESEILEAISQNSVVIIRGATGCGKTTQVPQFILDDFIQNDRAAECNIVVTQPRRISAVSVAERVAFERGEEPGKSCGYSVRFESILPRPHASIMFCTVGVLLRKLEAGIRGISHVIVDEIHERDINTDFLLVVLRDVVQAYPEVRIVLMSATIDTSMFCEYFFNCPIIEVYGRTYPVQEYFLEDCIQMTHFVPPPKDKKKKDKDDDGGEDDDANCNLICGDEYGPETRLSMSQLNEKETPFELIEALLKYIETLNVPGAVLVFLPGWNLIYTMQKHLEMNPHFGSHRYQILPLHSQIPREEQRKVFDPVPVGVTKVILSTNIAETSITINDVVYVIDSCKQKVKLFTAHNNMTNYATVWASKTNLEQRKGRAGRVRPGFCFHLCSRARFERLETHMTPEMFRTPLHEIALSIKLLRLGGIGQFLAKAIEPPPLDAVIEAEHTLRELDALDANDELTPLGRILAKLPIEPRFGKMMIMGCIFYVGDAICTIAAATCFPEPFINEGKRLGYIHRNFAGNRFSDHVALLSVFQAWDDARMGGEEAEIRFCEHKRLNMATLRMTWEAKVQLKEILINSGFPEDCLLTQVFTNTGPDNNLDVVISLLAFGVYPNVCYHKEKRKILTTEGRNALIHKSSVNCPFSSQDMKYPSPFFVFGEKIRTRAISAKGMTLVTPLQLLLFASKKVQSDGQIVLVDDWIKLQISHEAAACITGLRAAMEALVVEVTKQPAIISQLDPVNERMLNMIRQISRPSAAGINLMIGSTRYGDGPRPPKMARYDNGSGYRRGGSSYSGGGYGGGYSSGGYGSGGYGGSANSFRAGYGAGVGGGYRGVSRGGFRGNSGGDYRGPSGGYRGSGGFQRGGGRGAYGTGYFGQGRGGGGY
# Tubulin beta-2B chain, sequence (Q9BVA1 whole entry): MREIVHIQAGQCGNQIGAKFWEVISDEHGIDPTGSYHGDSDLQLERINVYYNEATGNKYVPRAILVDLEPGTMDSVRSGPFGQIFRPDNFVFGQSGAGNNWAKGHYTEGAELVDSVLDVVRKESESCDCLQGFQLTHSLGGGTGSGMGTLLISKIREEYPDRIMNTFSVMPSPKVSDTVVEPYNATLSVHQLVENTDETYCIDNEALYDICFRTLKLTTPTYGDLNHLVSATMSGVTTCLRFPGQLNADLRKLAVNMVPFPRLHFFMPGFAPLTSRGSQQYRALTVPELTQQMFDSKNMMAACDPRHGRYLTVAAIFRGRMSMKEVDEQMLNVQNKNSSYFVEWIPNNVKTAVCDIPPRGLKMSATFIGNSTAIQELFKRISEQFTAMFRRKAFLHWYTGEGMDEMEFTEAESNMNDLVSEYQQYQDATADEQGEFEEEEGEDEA
# Nucleolin, sequence (P19338 whole entry): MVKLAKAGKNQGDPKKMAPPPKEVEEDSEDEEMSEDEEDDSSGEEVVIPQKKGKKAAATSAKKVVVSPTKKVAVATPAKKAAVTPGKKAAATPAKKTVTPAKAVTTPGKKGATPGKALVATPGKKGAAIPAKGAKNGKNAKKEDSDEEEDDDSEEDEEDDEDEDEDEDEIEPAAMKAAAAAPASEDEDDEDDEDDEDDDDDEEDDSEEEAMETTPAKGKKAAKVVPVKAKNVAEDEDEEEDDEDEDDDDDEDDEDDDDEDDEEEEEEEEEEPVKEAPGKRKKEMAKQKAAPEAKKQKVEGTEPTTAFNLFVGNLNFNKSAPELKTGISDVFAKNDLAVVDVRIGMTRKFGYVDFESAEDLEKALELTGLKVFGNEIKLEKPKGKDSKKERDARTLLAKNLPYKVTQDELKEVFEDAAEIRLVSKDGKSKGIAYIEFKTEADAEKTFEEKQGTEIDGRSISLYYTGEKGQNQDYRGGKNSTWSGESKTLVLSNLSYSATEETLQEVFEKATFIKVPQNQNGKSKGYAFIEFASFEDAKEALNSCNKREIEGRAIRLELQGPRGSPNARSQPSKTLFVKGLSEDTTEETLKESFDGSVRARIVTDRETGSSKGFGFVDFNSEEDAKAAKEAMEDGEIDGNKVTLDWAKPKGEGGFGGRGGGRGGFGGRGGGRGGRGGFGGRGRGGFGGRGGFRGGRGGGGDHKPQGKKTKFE
# Elongation factor 1-alpha 1, sequence (P68104 whole entry): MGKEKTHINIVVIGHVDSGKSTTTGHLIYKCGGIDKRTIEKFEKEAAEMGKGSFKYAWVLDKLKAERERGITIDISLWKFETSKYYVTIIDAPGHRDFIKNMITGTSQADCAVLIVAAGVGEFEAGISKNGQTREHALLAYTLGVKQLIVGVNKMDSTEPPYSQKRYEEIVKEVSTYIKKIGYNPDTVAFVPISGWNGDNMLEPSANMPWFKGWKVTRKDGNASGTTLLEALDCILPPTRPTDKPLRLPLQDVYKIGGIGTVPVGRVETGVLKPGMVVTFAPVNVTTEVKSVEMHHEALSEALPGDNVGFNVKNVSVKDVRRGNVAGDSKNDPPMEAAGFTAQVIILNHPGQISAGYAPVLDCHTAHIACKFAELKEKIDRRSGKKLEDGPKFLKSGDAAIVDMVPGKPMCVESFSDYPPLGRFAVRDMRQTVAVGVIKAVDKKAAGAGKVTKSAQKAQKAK
# Glyceraldehyde-3-phosphate dehydrogenase, P04406, sequence (P04406 whole entry): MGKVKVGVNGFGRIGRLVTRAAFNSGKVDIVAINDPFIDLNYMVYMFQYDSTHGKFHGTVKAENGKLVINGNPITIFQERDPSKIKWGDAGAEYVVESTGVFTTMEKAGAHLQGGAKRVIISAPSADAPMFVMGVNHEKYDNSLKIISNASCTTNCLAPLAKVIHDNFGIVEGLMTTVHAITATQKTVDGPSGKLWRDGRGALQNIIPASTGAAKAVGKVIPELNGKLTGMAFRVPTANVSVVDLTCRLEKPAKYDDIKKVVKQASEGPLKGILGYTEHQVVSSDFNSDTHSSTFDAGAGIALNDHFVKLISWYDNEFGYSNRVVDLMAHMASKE
# Tubulin beta-3 chain, sequence (Q13509 whole entry): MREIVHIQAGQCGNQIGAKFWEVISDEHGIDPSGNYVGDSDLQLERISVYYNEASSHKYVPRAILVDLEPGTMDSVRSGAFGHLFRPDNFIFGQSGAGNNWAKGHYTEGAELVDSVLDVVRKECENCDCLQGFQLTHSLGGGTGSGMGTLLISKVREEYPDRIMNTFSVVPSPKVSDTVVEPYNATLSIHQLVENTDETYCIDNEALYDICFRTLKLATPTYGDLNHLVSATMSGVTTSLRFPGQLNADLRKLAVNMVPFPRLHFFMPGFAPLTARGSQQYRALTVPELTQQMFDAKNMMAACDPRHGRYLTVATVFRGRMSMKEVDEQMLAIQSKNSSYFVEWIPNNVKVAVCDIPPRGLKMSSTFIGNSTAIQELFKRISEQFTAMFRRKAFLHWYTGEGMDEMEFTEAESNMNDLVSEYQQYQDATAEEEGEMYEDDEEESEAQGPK
# Beta-actin-like protein 2, sequence (Q562R1 whole entry): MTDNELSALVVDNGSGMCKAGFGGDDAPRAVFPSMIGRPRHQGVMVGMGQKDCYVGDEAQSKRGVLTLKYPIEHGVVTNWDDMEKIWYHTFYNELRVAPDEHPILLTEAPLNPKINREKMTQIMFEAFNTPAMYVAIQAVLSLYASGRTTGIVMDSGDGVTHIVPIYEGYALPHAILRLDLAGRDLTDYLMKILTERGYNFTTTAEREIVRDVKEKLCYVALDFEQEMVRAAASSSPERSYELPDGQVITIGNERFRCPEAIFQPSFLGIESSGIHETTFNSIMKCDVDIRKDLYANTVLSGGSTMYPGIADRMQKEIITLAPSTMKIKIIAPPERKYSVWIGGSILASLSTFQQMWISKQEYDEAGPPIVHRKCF
substance,measurement,setting,value
"High mobility group protein B1, P09429",listed as a hit,[1],yes
same,listed as a hit,[2],yes
same,listed as a hit,[3],yes
"Destrin, P60981",listed as a hit,[4],yes
"Fructose-bisphosphate aldolase A, P04075",listed as a hit,[5],yes
same,listed as a hit,[6],yes
"Heterogeneous nuclear ribonucleoprotein D-like, O14979",listed as a hit,[7],yes
"ATP-dependent RNA helicase A, Q08211",listed as a hit,[7],yes
"Histone H1.3, P16402",listed as a hit,[8],yes
"Macrophage migration inhibitory factor, P14174",listed as a hit,[9],yes
"Tubulin beta-4B chain, P68371",listed as a hit,[10],yes
same,listed as a hit,[11],yes
"Glyceraldehyde-3-phosphate dehydrogenase, P04406",listed as a hit,[12],yes
"Tubulin beta chain, P07437",listed as a hit,[12],yes
